The record followed here is PubChem BioAssay (NCI).

The panel holds about 83,000 compounds, 20% with a hit somewhere; the sample as a whole holds those more often.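 48-hour exposure, single concentration, 96-well plates; percent growth endpoint where 0 means no net growth. Active: below 10.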 Unmarked numbers belong to inactive results. Active and inactive are the calls of the source.

What all share (assay): NCI-60 one-dose screen, 48 h (100 = growth as untreated, 0 = no growth, -100 = all killed)
One test relates to HT29 colon. As to conditions: 10 µM unless noted.
For the next test, the system named is SNB-19 CNS. As to conditions: 10 µM unless noted.
The test system of another test is U251 CNS. The conditions noted are these: 10 µM unless noted.
In a further test the test system is PC-3 prostate. The conditions noted are these: 10 µM unless noted.
In another test the test system is UACC-62 melanoma. The conditions noted are these: 10 µM unless noted.
The next test relates to LOX IMVI melanoma. As to conditions: 10 µM unless noted.
The next test relates to SK-MEL-28 melanoma. As to conditions: 10 µM.
For the next test, the system named is SK-MEL-2 melanoma. The conditions noted are these: 10 µM unless noted.
Another test relates to EKVX NSCLC. The conditions noted are these: 10 µM unless noted.
In the next test the test system is SN12C renal. The conditions noted are these: 10 µM unless noted.
Another test concerns UO-31 renal. As to conditions: 10 µM unless noted.
The test system of another test is TK-10 renal. The conditions noted are these: 10 µM unless noted.
A further test deals with ACHN renal. As to conditions: 10 µM unless noted.
The next test has as its system CAKI-1 renal. As to conditions: 10 µM unless noted.
In the next test the test system is CCRF-CEM leukemia. The conditions noted are these: 10 µM unless noted.
Another test relates to MOLT-4 leukemia. As to conditions: 10 µM unless noted.
A further test relates to SR leukemia. As to conditions: 10 µM unless noted.
The next test relates to SNB-75 CNS. As to conditions: 10 µM unless noted.
Another test concerns SK-MEL-5 melanoma. The conditions noted are these: 10 µM unless noted.
A further test concerns A498 renal. The conditions noted are these: 10 µM unless noted.

As to `CCN1C(=O)N(c2ccccc2)C2Nn3c(s/c(=C4\C(=O)N(C(C)C)c5ccccc54)c3=O)=NC21` (stereo not drawn), the growth in the test on HT29 colon is 105%; with SNB-19 CNS it was 96%; in the test with U251 CNS, 104%; in the test with PC-3 prostate it was 106%; with UACC-62 melanoma it was 97.5%; in the test with LOX IMVI melanoma it was 100%. In addition, the growth in the test on SK-MEL-28 melanoma was 118%; in the test with SK-MEL-2 melanoma it was 102%; with EKVX NSCLC, 97.8%; in the test with SN12C renal, 102%; in the test on UO-31 renal, 79.9%; in the test with TK-10 renal, 122%. Besides, the growth in the test on ACHN renal was 108%; in the test on CAKI-1 renal, 86.9%; in the test on CCRF-CEM leukemia it was 103%; with MOLT-4 leukemia, 107%; with SR leukemia, 108%.

As for `CC[C@@H](C)[C@H](NC(=O)Cn1cc(CNC(=O)[C@@H](NC(=O)OCc2ccccc2)C(C)C)nn1)C(=O)O`, the growth with SNB-75 CNS was 101%; in the test with U251 CNS, 104%; in the test with PC-3 prostate, 97.2%; in the test on SK-MEL-5 melanoma, 102%; in the test with UACC-62 melanoma, 100%; in the test with LOX IMVI melanoma, 99.7%. The growth was 113% with SK-MEL-28 melanoma; 110% in the test on SK-MEL-2 melanoma; 100% in the test on EKVX NSCLC; 97.1% in the test with SN12C renal; 95.1% in the test with UO-31 renal; 112% in the test with TK-10 renal. The growth was 88.4% in the test on CAKI-1 renal, 106% in the test with CCRF-CEM leukemia, 109% in the test with MOLT-4 leukemia and 101% in the test on SR leukemia.

As to `CC[C@H](C)[C@@H](C(=O)OC)n1cc(CNC(=O)[C@@H](Cc2ccccc2)NC(=O)OCc2ccccc2)nn1`, the growth in the test on SNB-75 CNS was 101%; in the test on SNB-19 CNS, 93.2%; in the test with PC-3 prostate, 100%; with SK-MEL-5 melanoma, 103%; in the test on UACC-62 melanoma, 94.6%; in the test on SK-MEL-28 melanoma, 110%. For the same compound, the growth with SK-MEL-2 melanoma was 105%; with EKVX NSCLC, 92.6%; in the test with SN12C renal it was 94.6%; in the test on UO-31 renal, 76.7%; in the test on TK-10 renal it was 101%; with CAKI-1 renal, 83.4%. Also, the growth with A498 renal was 83.3%; in the test with CCRF-CEM leukemia, 85.1%; in the test with MOLT-4 leukemia, 69.1%; in the test on SR leukemia it was 103%.

With `O=C(Cc1ccccc1)NC(c1ccc(Cl)cc1)c1c(O)ccc2ccccc12` (stereo not drawn), the growth with HT29 colon was 12.8%; in the test on SNB-75 CNS, 40%; with U251 CNS, 1.3% (active); in the test with PC-3 prostate it was 3.12% (active); in the test on SK-MEL-5 melanoma, -49.5% (active); with UACC-62 melanoma it was 5.84% (active). In addition, the growth in the test on SK-MEL-28 melanoma was 36.6%; with SK-MEL-2 melanoma, -3.92% (active); with SN12C renal, 14.9%; with UO-31 renal, -7.48% (active); with TK-10 renal, 17.1%; with ACHN renal it was 10.1%. Besides, the growth with CAKI-1 renal is 4.37% (active); in the test with A498 renal, 32.8%; with CCRF-CEM leukemia, 13.4%; in the test on MOLT-4 leukemia, 9.11% (active); with SR leukemia, 4.83% (active).

In the case of `NC(CCc1nc2ccccc2c(=O)[nH]1)C(=O)O` (stereo not drawn), the growth in the test with HT29 colon was 104%; in the test with SNB-19 CNS, 98.3%; in the test on U251 CNS, 96.6%; in the test on PC-3 prostate it was 102%; with UACC-62 melanoma it was 100%; in the test on LOX IMVI melanoma, 102%. Besides, the growth in the test on SK-MEL-28 melanoma is 110%; with SK-MEL-2 melanoma it was 102%; with EKVX NSCLC, 99.7%; in the test with SN12C renal it was 96.6%; in the test with TK-10 renal it was 102%; in the test with ACHN renal, 113%. For the same compound, the growth was 87.5% with CAKI-1 renal, 103% in the test with CCRF-CEM leukemia, 103% in the test on MOLT-4 leukemia and 96.8% in the test with SR leukemia.

For the compound `c1ccc2c(c1)oc1cc3sccc3nc12`, the growth with HT29 colon is 106%; with SNB-19 CNS it was 98.3%; in the test on U251 CNS, 92%; in the test with PC-3 prostate, 93.4%; in the test with UACC-62 melanoma it was 94.2%; with LOX IMVI melanoma it was 96.8%. Also, the growth in the test with SK-MEL-28 melanoma is 109%; in the test with SK-MEL-2 melanoma it was 95.3%; in the test on EKVX NSCLC, 101%; with SN12C renal, 93%; in the test on TK-10 renal it was 135%; in the test on ACHN renal it was 99.5%. Further, the growth with CAKI-1 renal was 78%; in the test on CCRF-CEM leukemia it was 100%; in the test with MOLT-4 leukemia it was 97.7%; in the test on SR leukemia, 96.5%.

Turning to `NC(=O)CSc1nc(-c2ccc(F)cc2)cc(-c2ccco2)n1`, the growth was 99.2% in the test with SNB-75 CNS; 106% in the test with SNB-19 CNS; 99.2% in the test on U251 CNS; 89.1% in the test with PC-3 prostate; 103% with SK-MEL-5 melanoma; 95.4% in the test on UACC-62 melanoma. In addition, the growth is 96.4% in the test with LOX IMVI melanoma; 115% with SK-MEL-28 melanoma; 101% in the test with SK-MEL-2 melanoma; 101% in the test on SN12C renal; 75.2% with UO-31 renal; 129% with TK-10 renal. In addition, the growth is 85.7% in the test with CAKI-1 renal; 103% with A498 renal; 107% with CCRF-CEM leukemia; 97.9% in the test with MOLT-4 leukemia; 94.5% in the test with SR leukemia.

For the compound `CC(C)[C@H](NC(=O)Cn1cc(C(=O)O)nn1)C(=O)O`, the growth with SNB-75 CNS was 104%; in the test with SNB-19 CNS, 105%; in the test with U251 CNS, 100%; in the test with PC-3 prostate, 94.1%; in the test on SK-MEL-5 melanoma it was 98.6%; in the test with UACC-62 melanoma it was 103%. The growth is 104% with LOX IMVI melanoma; 111% in the test on SK-MEL-28 melanoma; 127% with SK-MEL-2 melanoma; 93.8% in the test with EKVX NSCLC; 95.7% with SN12C renal; 88.7% in the test on UO-31 renal. Moreover, the growth with TK-10 renal is 115%; in the test with CAKI-1 renal, 89.4%; in the test with A498 renal it was 90.6%; with CCRF-CEM leukemia it was 113%; in the test with MOLT-4 leukemia, 96.7%; in the test on SR leukemia, 101%.
